Results on 5 compounds are retold here after PubChem BioAssay.

Activity calls are given as the source filed them. Unless noted, the rule behind the calls is not given here.

Test [1] is described as follows: anti-His antibody binders, primary screen, artefact control for SMM control protein annotation, biochemical, small-molecule microarray, 635 nm fluorescence (AID 1128).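 Note: score merges feature fluorescence with signal-to-noise for each printed compound spot.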 Conditions: anti-His Alexa647 antibody binding, higher = more signal.
The test system of test [2] is Human papillomavirus type 1a E7 protein (residues 1-88). Put plainly: HPV1a E7 small-molecule binders, primary screen, biochemical, small-molecule microarray, residues 1-88, 635 nm (AID 1129). The conditions noted are these: small-molecule microarray binding, fluorescence 635 nm; higher = more signal.
The target in test [3] is Focal adhesion kinase 1 (Homo sapiens) (UniProt Q05397). Put plainly: small-molecule microarray binders of FAK, primary screen, biochemical, 635/667 nm fluorescence, BSA, DTT (AID 1130).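 Note: composite of spot emission at 667 nm and signal to noise over triplicate slides.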 Conditions: PTK2 binding, 635 nm fluorescence, higher = more signal.
In test [4] the test system is Fibrinogen (Alexa647-labelled). The test can be described thus: fibrinogen binders on compound microarrays, profiling panel, artefact control for SMM control-protein annotation, biochemical, small-molecule microarray, 635/667 nm fluorescence (AID 1131).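 Note: z-score merges 667 nm fluorescence with per-spot signal-to-noise over triplicate slides.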 The conditions noted are these: fibrinogen-A647 binding fluorescence, higher = more signal.
Test [5] has as its target Follistatin (Homo sapiens) (UniProt P19883). The test can be described thus: follistatin binders on small-molecule microarrays, primary screen, biochemical, small-molecule microarray, 635/667 nm fluorescence (AID 1132). Conditions: FST binding, 635 nm fluorescence, higher = more signal.
The target in test [6] is Fibroblast growth factor 2 (Homo sapiens) (UniProt P09038). The test can be described thus: FGF2 binders on small-molecule microarrays, primary screen, biochemical, small-molecule microarray, 635/667 nm fluorescence (AID 1133). Conditions: small-molecule microarray binding, FGF2, fluorescence 635/667; higher = more signal.
The nature of test [7]: mitochondrial membrane potential change in A549 cells, profiling panel, cell-based, JC-1 fluorescence, basal, 24 h, 100 nL (AID 1138).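 Note: A549 lung adenocarcinoma cells under basal conditions with no added stimulus; test concentration not given here.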 The conditions noted are these: higher = more signal.
The next test concerns Lefty1. The test can be described thus: Lefty1 binders on small-molecule microarrays, primary screen, biochemical, small-molecule microarray, 635/667 nm fluorescence (AID 1139). The conditions noted are these: small-molecule microarray binding, fluorescence 635/667; higher = more signal.
For test [8], the system named is wheat germ agglutinin (Triticum aestivum), Alexa647-labelled. Put plainly: wheat germ agglutinin binders on compound microarrays, profiling panel, artefact control for SMM control-protein annotation, biochemical, small-molecule microarray, 635/667 nm fluorescence (AID 1140).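 Note: score merges 667 nm feature emission with signal to noise over triplicate slides.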 The conditions noted are these: WGA-A647 binding, 635 nm fluorescence, higher = more signal.

The target in test [9] is Luciferin 4-monooxygenase (Photinus pyralis) (UniProt P08659). The test can be described thus: firefly luciferase enzyme inhibitors, primary screen, biochemical, luminescence, purified enzyme, 2006 set (AID 1141).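 Note: cell-free assay with purified firefly luciferase at 100 ng per well in PBS; test concentration not given here.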 The conditions noted are these: SteadyGlo luminescence, 30 min, higher = more signal, called active from +8 up or from −8 down.
The test system of test [10] is Wnt5a (protein binding on small-molecule microarray). The test can be described thus: Wnt5a binders on small-molecule microarray, primary screen, biophysical, 635/667 nm fluorescence (AID 1142).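 Note: fluorescence read at 667 nm with signal to noise per printed feature.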 The conditions noted are these: 635 nm fluorescence, higher = more signal.
Test [11] is described as follows: cell viability in Huh7 cells, primary screen, cytotoxicity control for HCV replication inhibitor project, CellTiter-Glo luminescence, basal, 48 h (AID 1143).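 Note: Huh7 hepatoma cells carrying a hepatitis C replication reporter with no stimulus; test concentration not given here.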 The conditions noted are these: Huh7 HCV replicon, higher = more signal, called active from +8 up or from −8 down.
Test [12] in a line: P. aeruginosa biofilm formation inhibitors, primary screen, PAO1 strain, BacTiter-Glo luminescence, LB-PBS (AID 1144). Conditions: 12 h, higher = more signal.
A short description of test [13]: CREB reporter modulators without forskolin, primary screen, cell-based, PC12, CRE-LacZ reporter, unstimulated (AID 1145). Conditions: no forskolin, luminescence, 4.5 h, higher = more signal, called active from +8 up or from −8 down.
The nature of test [14]: CREB reporter modulators under forskolin, primary screen, cell-based, PC12, CRE-LacZ reporter, forskolin-stimulated (AID 1146).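 Note: PC12 cells with 6xCRE LacZ reporter stimulated by forskolin 10 µM; beta-galactosidase reporter signal reflecting CREB driven transcription.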 Conditions: luminescence, 4.5 h, higher = more signal, called active from +8 up or from −8 down.
Test [15] has as its target Streptavidin (Streptomyces avidinii) (UniProt P22629). Put plainly: streptavidin binders on small-molecule microarray, primary screen, artefact control for SMM compound annotation, biophysical, 635/667 nm fluorescence (AID 1147).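 Note: signal reflects streptavidin binding to arrayed compounds as a control protein.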 Conditions: streptavidin binding, higher = more signal.
Test [16] can be described thus: small-molecule binders of probe aInhba, primary screen, biochemical, small-molecule microarray, 635/667 nm fluorescence (AID 1148).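 Note: score merges 667nm spot fluorescence with signal-to-noise for antibody binding to printed compounds.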 The conditions noted are these: higher = more signal.
Test [17] has as its target Torsin-1A (Homo sapiens) (UniProt O14656). The test can be described thus: torsin A binders from cell lysate, primary screen, small-molecule microarray, wild-type, 635/667 nm (AID 1149). The conditions noted are these: COS7 hTOR1A-WT lysate, 635 nm fluorescence, higher = more signal.
Test [18] shares this target. The test can be described thus: small-molecule binders of mutant TOR1A in lysate, primary screen, cell lysate, small-molecule microarray, COS7 lysate, 635/667 nm fluorescence (AID 1150).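 Note: score pools 667 nm emission and signal to noise measuring lysate protein binding.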 Conditions: COS7 hTOR1A mutant lysate, 635 nm fluorescence, higher = more signal.
Test [19] deals with Sonic hedgehog protein (Shh). Put plainly: small-molecule binders of Shh protein, primary screen, biochemical, small-molecule microarray, 635/667 nm fluorescence (AID 1151).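 Note: Shh protein binding to compounds spotted on small-molecule microarray slides; score combines spot fluorescence intensity with signal-to-noise across triplicate slides.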 Conditions: small-molecule microarray binding, 635 nm fluorescence; higher = more signal.

Sequence of Streptavidin (Streptomyces avidinii) (P22629 whole entry, looked up): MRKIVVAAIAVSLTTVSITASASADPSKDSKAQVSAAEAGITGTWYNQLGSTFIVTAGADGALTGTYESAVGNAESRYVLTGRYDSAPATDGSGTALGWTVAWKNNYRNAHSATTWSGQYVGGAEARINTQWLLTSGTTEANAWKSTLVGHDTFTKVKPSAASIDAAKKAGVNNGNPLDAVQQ
Sequence of Luciferin 4-monooxygenase (Photinus pyralis) (P08659 whole entry, looked up): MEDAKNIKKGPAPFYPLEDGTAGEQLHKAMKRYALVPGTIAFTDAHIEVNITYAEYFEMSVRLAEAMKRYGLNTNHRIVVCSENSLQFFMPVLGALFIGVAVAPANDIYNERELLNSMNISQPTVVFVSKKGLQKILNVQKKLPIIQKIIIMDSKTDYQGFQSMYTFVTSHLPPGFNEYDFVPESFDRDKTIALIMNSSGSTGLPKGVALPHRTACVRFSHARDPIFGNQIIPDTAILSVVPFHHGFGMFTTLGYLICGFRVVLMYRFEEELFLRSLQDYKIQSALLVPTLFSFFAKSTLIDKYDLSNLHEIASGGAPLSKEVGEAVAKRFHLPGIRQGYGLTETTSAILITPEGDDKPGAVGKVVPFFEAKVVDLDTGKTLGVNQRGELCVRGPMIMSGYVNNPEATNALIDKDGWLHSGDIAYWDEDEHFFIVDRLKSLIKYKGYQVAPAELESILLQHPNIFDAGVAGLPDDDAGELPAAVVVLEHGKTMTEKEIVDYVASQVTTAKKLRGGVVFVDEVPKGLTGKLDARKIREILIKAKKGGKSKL
Sequence of Fibroblast growth factor 2 (Homo sapiens) (P09038 whole entry, looked up): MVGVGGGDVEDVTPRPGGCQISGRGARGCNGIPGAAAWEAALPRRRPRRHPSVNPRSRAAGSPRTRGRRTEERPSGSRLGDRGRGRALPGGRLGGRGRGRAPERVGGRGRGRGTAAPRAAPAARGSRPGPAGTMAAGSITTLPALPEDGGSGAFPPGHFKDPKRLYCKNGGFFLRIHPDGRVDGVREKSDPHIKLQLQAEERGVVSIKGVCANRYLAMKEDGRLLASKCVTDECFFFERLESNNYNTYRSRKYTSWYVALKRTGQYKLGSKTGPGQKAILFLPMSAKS
Sequence of Torsin-1A (Homo sapiens) (O14656 whole entry, looked up): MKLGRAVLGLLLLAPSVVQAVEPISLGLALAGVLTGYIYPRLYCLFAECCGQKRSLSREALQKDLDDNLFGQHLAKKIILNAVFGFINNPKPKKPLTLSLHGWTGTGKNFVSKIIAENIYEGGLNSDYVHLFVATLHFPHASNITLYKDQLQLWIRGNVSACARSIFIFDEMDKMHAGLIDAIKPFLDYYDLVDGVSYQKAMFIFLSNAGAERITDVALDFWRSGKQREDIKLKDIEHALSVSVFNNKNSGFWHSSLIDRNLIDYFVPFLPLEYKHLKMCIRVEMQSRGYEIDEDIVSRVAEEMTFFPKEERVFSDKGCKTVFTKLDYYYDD
Sequence of Follistatin (Homo sapiens) (P19883 whole entry, looked up): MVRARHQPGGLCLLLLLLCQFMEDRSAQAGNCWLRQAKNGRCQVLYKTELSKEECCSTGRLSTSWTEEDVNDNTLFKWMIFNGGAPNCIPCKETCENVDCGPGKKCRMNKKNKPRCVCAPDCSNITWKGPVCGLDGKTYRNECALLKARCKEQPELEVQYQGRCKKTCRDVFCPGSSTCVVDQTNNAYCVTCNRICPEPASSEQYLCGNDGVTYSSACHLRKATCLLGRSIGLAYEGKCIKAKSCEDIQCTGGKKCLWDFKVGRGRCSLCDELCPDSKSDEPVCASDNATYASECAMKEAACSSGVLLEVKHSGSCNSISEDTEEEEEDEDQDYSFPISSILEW
Sequence of Focal adhesion kinase 1 (Homo sapiens) (Q05397 whole entry, looked up): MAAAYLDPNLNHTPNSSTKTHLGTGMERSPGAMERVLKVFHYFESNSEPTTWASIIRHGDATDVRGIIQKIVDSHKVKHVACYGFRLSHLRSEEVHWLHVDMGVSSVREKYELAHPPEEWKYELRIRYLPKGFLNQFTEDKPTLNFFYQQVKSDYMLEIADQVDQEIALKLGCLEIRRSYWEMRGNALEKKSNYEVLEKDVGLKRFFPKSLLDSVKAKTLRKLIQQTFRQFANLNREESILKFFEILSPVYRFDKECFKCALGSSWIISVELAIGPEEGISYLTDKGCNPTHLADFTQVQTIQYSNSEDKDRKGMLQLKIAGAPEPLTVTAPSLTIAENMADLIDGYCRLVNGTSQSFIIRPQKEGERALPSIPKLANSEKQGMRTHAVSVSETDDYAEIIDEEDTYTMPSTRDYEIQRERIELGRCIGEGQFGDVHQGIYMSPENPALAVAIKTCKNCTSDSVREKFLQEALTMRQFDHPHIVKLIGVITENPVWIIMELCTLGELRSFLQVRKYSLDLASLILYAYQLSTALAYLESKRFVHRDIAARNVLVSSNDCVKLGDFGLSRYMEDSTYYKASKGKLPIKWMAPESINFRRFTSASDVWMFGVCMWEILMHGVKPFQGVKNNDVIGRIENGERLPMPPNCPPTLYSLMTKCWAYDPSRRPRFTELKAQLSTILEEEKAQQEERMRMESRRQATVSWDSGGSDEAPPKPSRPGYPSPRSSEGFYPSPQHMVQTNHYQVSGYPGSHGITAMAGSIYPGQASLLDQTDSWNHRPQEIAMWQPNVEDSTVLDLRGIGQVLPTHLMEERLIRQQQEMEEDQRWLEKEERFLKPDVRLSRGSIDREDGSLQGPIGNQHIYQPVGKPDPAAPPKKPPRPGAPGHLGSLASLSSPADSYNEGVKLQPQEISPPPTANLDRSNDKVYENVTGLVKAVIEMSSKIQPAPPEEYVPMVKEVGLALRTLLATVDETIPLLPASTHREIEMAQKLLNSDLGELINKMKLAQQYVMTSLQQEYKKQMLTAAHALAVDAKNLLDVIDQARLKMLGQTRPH

For the compound `C=C/C=C/[C@H]1C(=C)CN([C@@H](Cc2ccccc2)C(=O)OC)[C@@H]1[C@H](O)Cc1ccccc1`, the composite z-score in [1] was -0.677; in test [2], -0.748; in test [3], -0.526; in [4] it was -0.108; in test [5] it was 0.174; in test [6] it was -0.348. Also, the composite z-score is -0.426 with Lefty1; 0.0321 in test [8]; -0.224 in test [10]; -0.663 in test [15]; -0.0736 in test [16]; -1.74 with Torsin-1A (Homo sapiens) [17]. For the same compound, the composite z-score with Torsin-1A (Homo sapiens) [18] is -1.4; in test [19], 0.122. Moreover, the z-score in [7] is 0.0936; in [9], -0.494 (inactive); in [11], -0.123 (inactive); in test [12], 0.0605 (inactive); in test [13], 5.75 (inactive); in test [14], 0.794 (inactive).

Turning to `COCCn1c(C(=O)N2CCCC2)cc2c1C[C@H]1CN(C(=O)c3ccccc3)[C@@](Cc3ccc(F)cc3)(C(=O)OC)[C@@H]21`, the composite z-score is 0.346 in test [1]; 1.27 in [2]; 1.61 in test [3]; 1.02 in [4]; 0.35 in test [5]; -0.703 in [6]. The composite z-score was 0.108 in the test with Lefty1; 0.845 in test [8]; 0.45 in test [10]; 1.8 in [15]; -0.0931 in [16]; 1.42 in the test with Torsin-1A (Homo sapiens) [17]. Besides, the figures for the composite z-score (with Torsin-1A (Homo sapiens) [18]; in [19]) were 2.2 and -0.554, respectively. In addition, the z-score in [7] was -0.328; in [9] it was 3.4 (inactive); in [11], -1.37 (inactive); in test [12], -0.727 (inactive); in test [13], -0.568 (inactive); in [14], -0.442 (inactive).

In the case of `CCCCC(=C=CC[C@@H](O)c1ccccc1OCCO)CCO`, the composite z-score in test [1] is -0.448; in [2] it was -0.21; in [3], -0.206; in test [4] it was -0.883; in [5], 0.531; in test [6], -0.397. Further, the composite z-score is 0.036 in the test with Lefty1; 0.177 in test [8]; -0.235 in test [10]; -0.488 in test [15]; 0.0173 in [16]; -0.873 with Torsin-1A (Homo sapiens) [17]. Also, the composite z-score amounted to 0.286 with Torsin-1A (Homo sapiens) [18] and 0.134 in test [19]. Besides, the z-score in test [7] is 1.25; in [9], -1.85 (inactive); in test [11], -0.717 (inactive); in test [12], -0.0652 (inactive); in [13], 17.8 (active); in test [14] it was 0.905 (inactive).

Take `C=CCNC(=O)[C@H]1[C@@H]2C(=O)O[C@@H](c3ccccc3)[C@@H](c3ccccc3)N2[C@@H](c2ccc(OCCO)cc2)[C@]12C(=O)Nc1ccc(C#CC3=CCCCC3)cc12`: the composite z-score in test [1] is 0.354; in test [2] it was 1.09; in test [3], -0.544; in test [4] it was 0.957; in test [5] it was 1.26; in [6], 0.553. Also, the composite z-score in the test on Lefty1 is 0.937; in [8], 0.494; in test [10] it was 0.722; in test [15], 0.376; in [16], -0.0136; in the test with Torsin-1A (Homo sapiens) [17] it was 0.127. Besides, the composite z-score turned out to be 0.578 with Torsin-1A (Homo sapiens) [18] and 1.54 in [19]. Also, the z-score is -0.801 in test [7]; 0.098 (inactive) in test [9]; -4.45 (inactive) in [11]; 0.334 (inactive) in [12]; 0.775 (inactive) in test [13]; -0.267 (inactive) in test [14].

Consider `CCOC1=C2C(CN(S(=O)(=O)c3ccc(C)cc3)C2c2ccc(C)cc2)C2C(=O)N(c3ccccc3)C(=O)C2C1` (stereo not given), for which the composite z-score in test [1] turned out to be 0.727; in [2] it was 1.15; in test [3], 0.553; in test [4], 0.783; in test [5], 0.475; in test [6] it was 0.301. Besides, the composite z-score with Lefty1 is 0.535; in test [8], 0.4; in test [10], -0.069; in [15], 0.963; in test [16], 0.0906; with Torsin-1A (Homo sapiens) [17], -0.196. Moreover, the results for the composite z-score (with Torsin-1A (Homo sapiens) [18]; in [19]) were 0.115 and 0.364, respectively. Also, the z-score in test [7] was -0.368; in test [9], 1.09 (inactive); in test [11], -0.288 (inactive); in test [12], -0.382 (inactive); in test [13], -0.275 (inactive); in test [14], 0.804 (inactive).
